Most compounds without a hit are left out; they make up all but 12% or so of the library.
Pf growth 48h – P. falciparum growth inhibition at 48 hours (one generation). Potency, µM (top dose mostly 28.7 µM), for the others: at the top dose activity change, negative = inhibition, hits mostly inhibitors. 5.9% of 310,000 active. AID 504832. P. falciparum luciferase growth in erythrocytes, 48 h; further: on the % scale 0 is the no-effect control and ±100 the full control effect
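In quantitative HTS format, infected erythrocytes bearing luciferase-reporter parasites were treated for a single generation at 37 C. Luminescence after adding detection reagent served as the growth measure.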
SARS PLP yeast – SARS-CoV PLP inhibition in yeast; S. cerevisiae expressing SARS-CoV PLpro, growth rescue; Potency, µM (top dose mostly 32.9 µM), inactives show at the top dose activity, positive = growth rescue, usual class: activators; 0.19% of 330,000 active; AID 485353; calls by dose curve; further: 0% is about no effect; nearly all actives have a fitted effect of over 55% in size
Pf growth 96h – P. falciparum growth inhibition at 96 hour, primary screen for plastid delayed-death inhibitors. AID 504834. 6.9% of 320,000 active. P. falciparum luciferase reporter growth, 96 h. Potency, µM (titrated, usually from 28.7 µM), for the others: at the top dose activity change, negative = inhibition, usual class: inhibitors; further: on the % scale 0 is the no-effect control and ±100 the full control effect
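Luminescence readout: decreased luciferase signal marks inhibited growth of reporter-expressing P. falciparum in infected red cells (2% hematocrit, 0.05% parasitemia final), exposed to compound two generations (96 h, 37 C, 5% CO2).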
Sm TGR block – inhibitors of Schistosoma mansoni thioredoxin glutathione reductase; 3% of 360,000 active; purified TGR, DTNB reduction, TNB absorbance 405 nm; Q962Y6; AID 485364; Potency, µM (titrated, usually from 114 µM), for the others: at the highest dose activity change, negative = inhibition, hits mostly inhibitors; further: on the % scale 0 is the no-effect control and ±100 the full control effect; nearly all actives have a fitted effect of over 60% in size
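First, TGR (20 nM dispensed) and NADPH were mixed with compound. Second, a 15 min room-temperature incubation followed. Third, further NADPH and then DTNB were added to start the reaction. Finally, TNB absorbance was monitored kinetically.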
* = called active by the depositor; i = inactive; ? = inconclusive; nt = no result shown; [ ] = remark or other dose. Unless noted, the call rests on the fitted dose curve; in most records, active means well fitted curve in the direction sought with a large enough effect; inconclusive means small, poorly fitted or top-dose-only effect, or another doubt; inactive means no such curve, though single readings can be large; an effect the other way counts as inactive or inconclusive. Potency means the concentration at half of the fitted maximal effect.

SMILES | Pf growth 48h | SARS PLP yeast | Pf growth 96h | Sm TGR block
O=C(CCS(=O)(=O)c1ccccc1Cl)NCc1ccc(F)cc1 | ? | 0% | -18% | 32µM*
CC(C)N(CC#CC(O)(c1ccccc1)c1ccccc1)CCO | -11% | 6% | 2.3µM* | -31%
CCOC(=O)C1=C(COc2ccccc2)NC(=O)NC1c1ccc(Br)cc1 (stereo unspecified) | ? | -6% | 3.3µM* | -4%
CC1CCCC(C)N1C(=O)CSc1nnc(COc2ccccc2)n1-c1ccccc1 (stereo unspecified) | nt | -5% | 15µM* | 0%
CCOc1cc(-c2sc(Nc3cc(C)ccc3OC)n[n+]2-c2ccccc2)ccc1OC | ? | -2% | ? | -3%
c1ccc(-c2csc(Nc3cccnc3)n2)nc1 | 96% | -5% | 24% | -2%
Cc1cccc(-c2nc(S(=O)(=O)c3ccccc3)c(N3CCOCC3)o2)c1 | -5% | 0% | -1% | 45µM*
COCCCn1nnnc1SCC(=O)Nc1ccc2c(c1)OCCO2 | 33% | 0% | 13µM* | 2%
CCOCCCn1c(SCC(=O)Nc2ccc(F)cc2)nc2c(sc3ccccc32)c1=O | nt | nt | nt | -7%
COc1ccc2cc(C(=O)C3CCCN(C(=O)c4cccnc4)C3)ccc2c1 (stereo unspecified) | 14% | 0% | 12µM* | -1%
C/C(=N\Nc1cc(N2CCCCC2)nc(C)n1)c1ccc(Br)cc1 | 3.7µM* | -5% | -4% | 18%
O=C(COc1cccnc1[N+](=O)[O-])c1ccc(Cl)s1 | -31% | -2% | -5% | 2µM*
CC(C)Cc1cc(C(=O)N2CCCC(C(=O)c3cc(F)ccc3F)C2)no1 (stereo unspecified) | 7% | 0% | 4.7µM* | -28%
CN(Cc1ccccc1)C(=O)CCS(=O)(=O)c1ccc2c(c1)oc(=O)n2C | -19% | -3% | 13µM* | -1%
O=C(O)c1cc(N/N=C/C(Cl)=C/c2ccccc2)ccc1Cl | i | 1% | i | 35µM*
N#Cc1ccc(-c2ccccc2)nc1SCC(=O)c1cc2ccccc2oc1=O | 9.3µM* | 6% | ? | -11%
CCSc1nnc(NC(=O)/C=C/c2ccco2)s1 | 103% | 1% | ? | 22µM*
CC1(C)Oc2ccc3ccc(=O)oc3c2/C(=C/NNC(N)=S)C1=O | 0.83µM* | 1% | 24% | 2%
CC(C)(C)c1ccc(S(=O)(=O)N2CCC(c3nc4ccc(Cl)cc4[nH]3)CC2)cc1 | 12µM* | -13% | -4% | -10%
O=C1CSC(=Nc2ccc(F)cc2)N1 | ? | 0% | ? | -11%
O=C(N/N=C/c1cc(Cl)ccc1O)c1ccccc1Br | 3.7µM* | -27% | ? | 4%
O=C(NCc1ccccc1Cl)c1cnc(N2CCCCC2)c2ccccc12 | nt | nt | nt | 10%
NC(Cc1c[nH]c2ccc(OCc3ccccc3)cc12)C(=O)O (stereo unspecified) | -8% | -2% | 21% | 11µM*
COc1ccccc1CCNC(=O)Nc1cccc([N+](=O)[O-])c1 | 17% | -1% | 58% | -2%
CCOC(=O)c1oc2cccc(OCC(O)CNC(C)C)c2c1C (stereo unspecified) | 9.3µM* | -6% | 1.3µM* | 3%
SMILES | Pf growth 48h | SARS PLP yeast | Pf growth 96h | Sm TGR block
CCOc1ccc(CNC(=O)C2CCN(S(=O)(=O)N3CCC(C)CC3)CC2)cc1OC | nt | nt | nt | 4%
Cc1cccc(/C=c2\s/c(=C\C(=O)C(C)(C)C)[nH]c2=O)c1 | ? | -23% | 2.1µM* | -4%
COC(=O)[C@@H](NC(=O)c1ccc2c(c1)S(=O)(=O)c1ccccc1C2=O)C(C)C | -11% | 4% | -20% | -10%
Cc1ccccc1CN1C(=O)c2ccccc2Sc2ccc(C(=O)OCc3ccco3)cc21 | nt | nt | nt | 31%
COc1ccc(/C=C/C(=O)OCC(=O)NCc2ccccc2Cl)cc1OC | nt | 2% | nt | nt
O=C(O)c1cccc(S(=O)(=O)Nc2ccc([N+](=O)[O-])cc2O)c1 | 7% | 0% | 49% | 7%
COc1ccccc1C(=O)NC1=NC(c2ccc(Br)cc2)CC(=O)N1 (stereo unspecified) | nt | nt | nt | 5%
CCC(c1n[nH]c(=S)n1-c1ccccc1)N(C)C (stereo unspecified) | 12% | -3% | -6% | 8%
Cc1ccc2nc(/C(C#N)=C\c3ccc([N+](=O)[O-])o3)[nH]c2c1 | 10µM* | -31% | ? | -34%
Cc1ccc(CN2CCN(Cc3cccn3-c3ccc(Cl)cn3)CC2CCO)o1 (stereo unspecified) | ? | 4% | 12µM* | ?
CCCCSCCCNC(=O)CN1C(=O)c2cccnc2Oc2ccc(Cl)cc21 | nt | nt | nt | 0%
Clc1cccc(Cl)c1Cn1cnc2c(N3CCCCCC3)ncnc21 | 10µM* | -2% | nt | -2%
COc1ccc(F)cc1C(=O)C1CCCN(Cc2cccn2-c2ccccn2)C1 (stereo unspecified) | 10µM* | -1% | 3.3µM* | -8%
Cn1c(C(=O)N2CCN(c3ccc(F)cc3)CC2)cc2ccccc21 | ? | -5% | ? | 0%
Cc1cc(OC(C)C(=O)N2CCC(c3nc4ccccc4o3)CC2)ccc1Cl (stereo unspecified) | nt | nt | nt | -3%
COc1ccccc1C(=O)NNS(=O)(=O)c1ccc(F)cc1 | 3% | 4% | 4.1µM* | 8%
CCN(CC)C(NC(=O)Cc1ccccc1)C(Cl)(Cl)Cl (stereo unspecified) | 30% | -18% | 126% | 18µM*
Cc1ccccc1C(=O)N1N=C(c2ccc(NS(C)(=O)=O)cc2)CC1c1cccs1 (stereo unspecified) | ? | 7% | 1.7µM* | 11%
O=S(=O)(/N=C(/Nc1cccc2ccccc12)c1ccccc1)c1cccs1 | ? | -6% | 12µM* | 4%
Cc1cc(-c2ccc(S(=O)(=O)Nc3cccc(Cl)c3C)cc2)on1 | nt | nt | nt | 3%
O=C(c1cc(C2CC2)nc2ccc(Br)cc12)N1N=C(C(F)F)CC1(O)C(F)F (stereo unspecified) | ? | -34% | 9.3µM* | -6%
CCc1nnc(NC(=O)CSc2nnc(COc3ccccc3)n2-c2ccc(C)cc2)s1 | 10% | 3% | 3% | 3%
CN(Cc1ccccc1)C1CCNCC1 | -18% | 2% | -23% | -1%
COc1ccc(F)cc1C(=O)C1CCCN(Cc2cn(C)c3ccccc23)C1 (stereo unspecified) | ? | 0% | 34% | -15%
CCc1ccc(S(=O)(=O)Nc2ccc(O)c3ccccc23)cc1 | 9.3µM* | -3% | 8% | 10µM*
CSc1nnc(C)c(=O)[nH]1 | -18% | 13% | 15µM* | -26%
COc1ccc(-c2csc(N(CCCN(C)C)C(=O)c3ccc(C)cc3)n2)cc1 | 8.3µM* | -1% | ? | 4%
Cc1ccc(CNC(=O)c2c(-c3ccccc3F)noc2C)o1 | nt | nt | nt | -8%
CCCNC(=O)c1nn2c(C(F)(F)F)cc(-c3ccccc3)nc2c1Cl | ? | -2% | 0% | 3%
O=C(Nc1ccc(F)cc1)Nc1nnc(Cc2ccccc2F)s1 | ? | -1% | 10µM* | -1%

High-throughput results: PubChem BioAssay, National Center for Advancing Translational Sciences (NCATS)
